Assay outcomes deposited in PubChem BioAssay by several laboratories.
Shown are actives, neighbours in structure and some others; about 3% of the full set was active somewhere.
LGR2 inh: Drosophila LGR2 receptor signaling inhibition | AID 720647 | actives 0.35% (n = 380,000) | HEK293 LGR2, CRE-luciferase, bursicon-stimulated, 4 h | inhibition, % at 9.99 µM;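 active = drop in luminescence signal, shown as inhibition above about 50% in the replicate tests, limit read from the data, passing the limit was not always enough; inconclusive = probably only some replicates passing the limit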;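 also: agonist challenge used bursicon conditioned medium at about half maximal strength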
LMP1 NFkB inh: inhibitors of Epstein-Barr LMP1-induced NF-kappaB reporter | actives 0.69% (n = 350,000) | AID 504558 | inhibition, % at 12.5 µM | LMP1-induced NF-kappaB luciferase reporter cells, luminescence; in the data active = inhibition above about 41%; inconclusive = no clear call, values can overlap the other calls
TRPM1 prom inh: reduces MITF-dependent TRPM1 promoter luciferase signal; SK-MEL-5 TRPM1 promoter luciferase, 24 h; inhibition, % at 12.5 µM; actives 0.83% (n = 330,000); AID 488899;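 active = mean inhibition across replicates of 60% or more, whatever share of single replicates reaches that level; inconclusive = some that reach 60%, reason not given; inactive = mean inhibition across replicates below 60%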
TROY NFkB inh: inhibitors of TROY-dependent NF-kB signaling. Q293 LMP1-TROYcd NF-kB luciferase reporter, 4 h. inhibition, % at 10 µM. actives 0.98% (n = 360,000). AID 1347056;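 active = compounds whose plate-normalised and pattern-corrected inhibition of the luciferase reporter signal at the single screening dose is 50% or more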
TWEAK-Fn14 inh: TWEAK-Fn14 signaling inhibition | TWEAK-stimulated Fn14 reporter cells, luciferase luminescence, 8 h | inhibition, % at 10 µM | actives 2% (n = 360,000); in the data active = inhibition above about 50%
MITF act: increases MITF-driven TRPM1 promoter luciferase signal. activation, % at 12.5 µM. actives 0.75% (n = 300,000). SK-MEL-5 TRPM1-promoter luciferase, 24 h; % of positive control, neutral wells = 0;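 active = mean activation of at least 80% with every replicate also reaching 80%; inconclusive = mean reaches 80% but some replicate falls short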
Numbers stand for hits; – = inactive; ? = inconclusive; · = no result given; + = active, no number.

SMILES	LGR2 inh	LMP1 NFkB inh	TRPM1 prom inh	TROY NFkB inh	TWEAK-Fn14 inh	MITF act
O=C(COC(=O)c1ccc(O)cc1O)Nc1ccc2c(c1)OCCO2	–	–	–	–	–	92
O=C(NCCc1ccccc1)[C@H]1N[C@H]2c3ccc(-c4ccccc4)c(=O)n3C[C@H]2[C@@H]1CO	–	·	·	·	·	·
CCS(=O)(=O)N[C@H]1C=C[C@H](CC(=O)Nc2ccccc2)O[C@H]1CO	–	·	·	·	·	·
Cc1ccc(C(=O)Nc2ccc(Cl)cn2)cc1	–	–	–	–	56	–
CCN(C(=S)Nc1cccc2ccccc12)c1ccccc1	–	–	·	–	83	·
CCn1cc([N+](=O)[O-])c(C(=O)Nc2ccn(Cc3ccccc3F)n2)n1	–	–	–	–	–	–
CC1(C)CC[C@]2(C(=O)n3ccnc3)CC[C@]3(C)[C@H](C(=O)C=C4[C@@]5(C)C=C(C#N)C(=O)C(C)(C)[C@@H]5CC[C@]43C)[C@@H]2C1	–	90	94	75	106	–
O=C(C1CC1)N1CC(=O)N2[C@@H](CO)[C@@H](c3ccc(C#Cc4cccc(F)c4)cc3)[C@@H]2C1	–	·	·	·	·	·
COc1cc(/C=C2\SC(=O)NC2=O)ccc1Oc1ccc([N+](=O)[O-])cc1[N+](=O)[O-]	–	–	–	–	63	–
COc1ccc2nc(-c3ccc(F)cc3)sc2c1	92	–	–	–	75	–
CN(C)/C(=N\S(=O)(=O)c1ccc(F)cc1)c1ccccc1	–	–	–	–	–	–
O=C(C(=O)c1cc(Br)ccc1O)c1cc(Br)ccc1O	–	–	–	66	–	–
COc1ccc2nc(NC(=O)c3ccoc3C)sc2c1	–	–	–	–	59.0	–
C[C@@H]1CN([C@@H](C)CO)S(=O)(=O)c2ccc(C3=CCCC3)cc2O[C@H]1CN(C)Cc1ccccn1	–	·	·	·	·	·
CC(C)NC(=O)NCC[C@H]1CC[C@H](NS(=O)(=O)c2ccccc2)[C@H](CO)O1	–	·	·	·	·	·
O=C(N=C1N=C2C=CC=CN2Cc2ccccc21)c1ccc(S(=O)(=O)N2CCCC2)cc1	–	–	–	–	–	102.6
O=C(N/N=C/c1ccc(Cl)cc1Cl)c1ccncc1	–	–	–	–	–	·
Cn1cnc([N+](=O)[O-])c1S(=O)(=O)Oc1ccc(Cl)cc1	–	–	68	–	–	–
Cc1ccc(N=Cc2c(O)c3ccccc3oc2=O)c(C)c1	·	–	–	55	57	·
COc1ccccc1CNC(=O)C[C@@H]1C[C@@H]2c3cc(NS(C)(=O)=O)ccc3O[C@@H]2[C@H](CO)O1	–	·	·	·	·	·
CCOC(=O)Cn1c(COc2ccccc2OC)[n+](C)c2ccccc21	·	·	·	–	–	·
O=C1C=C(O)C(n2cncn2)C(c2cc(F)ccc2F)C1 (stereo not given)	–	–	–	–	–	–
Cc1noc(C)c1NC(=O)N(C)C[C@H]1OCCCC[C@@H](C)Oc2ccc(NC(=O)Cc3ccccc3)cc2C(=O)N([C@H](C)CO)C[C@H]1C	–	·	·	·	·	·
NC(N)=NN=C(c1ccc(F)cc1)c1ccc(C(F)(F)F)cc1	?	–	102.8	–	55.9	·
N=c1n(CC(=O)c2ccc(Br)s2)c2ccccc2n1Cc1ccccc1	–	–	90	–	–	–
SMILES	LGR2 inh	LMP1 NFkB inh	TRPM1 prom inh	TROY NFkB inh	TWEAK-Fn14 inh	MITF act
COc1ccccc1-c1cn(CC[C@H]2CC[C@H](NC(=O)C3CCCC3)[C@H](CO)O2)nn1	–	·	·	·	·	·
Cc1cc(NC(=O)c2cccc(S(=O)(=O)N3CCCCCC3)c2)n(-c2ccccn2)n1	–	–	–	–	51.8	–
COc1ccc(CCn2c(=S)[nH]c3cc(C(=O)NCc4ccco4)ccc3c2=O)cc1OC	·	–	91	–	52	–
Cc1csc2nc(CNC(=O)c3cccc(C(F)(F)F)c3)cn12	·	–	–	·	97	–
COc1ccc(-c2cc(C(F)(F)F)nc(S(=O)(=O)CCC(=O)N3CCOCC3)n2)cc1	·	–	–	–	75	–
Cc1ccccc1S(=O)(=O)N1CCCCN2[C@H](CO)[C@H](c3ccc(-c4cncnc4)cc3)[C@@H]2C1	–	·	·	·	·	·
CC(C)NC1CCC(Nc2ccnc3cc(Cl)ccc23)CC1 (stereo not given)	–	–	–	–	–	–
COc1ccc(NC(=O)N[C@@H]2CC[C@H](CCNC(=O)Nc3cc(F)ccc3F)O[C@H]2CO)cc1	–	·	·	·	·	·
Cc1nnc2n(Cc3ccccc3)c(=O)c3c4c(sc3n12)COC(C)(C)C4	·	–	–	–	–	·
CCc1cccc2c1Sc1ccccc1CC2N1CCNCC1 (stereo not given)	·	–	81	–	–	–
N#Cc1c(N)n(-c2ccc(N)cc2)c2nc3ccccc3nc12	·	–	–	–	–	·
Cc1ccc(C(=O)NC2CCCCCCC2)c(Cl)c1	80.2	–	–	–	74.7	–
O=C1C(NS(=O)(=O)c2ccc(Cl)cc2)=C(N2CCCCC2)C(=O)c2ccccc21	–	–	–	–	–	–
C=Cc1ccc(CC2(C)C(=O)Nc3ccc(-c4cccnc4)cc32)cc1 (stereo not given)	–	·	·	–	81	·
Cn1cc([N+](=O)[O-])c(C(=O)Nc2cc(Oc3ccccc3)cc([N+](=O)[O-])c2)n1	–	–	82	–	–	–
COc1ccc(C=C2CS(=O)(=O)CC(=Cc3ccc(OC)cc3)C2=O)cc1	+	91	·	56	88	·
CCS(=O)(=O)N1CC2(C1)[C@@H](c1ccccc1)[C@@H](CO)N2C(=O)C1CC1	–	·	·	·	·	·
COc1ccccc1CNC(=O)C[C@@H]1CC[C@H]2[C@@H](COC[C@@H](O)CN2Cc2cccc(-c3ccncc3)c2)O1	–	·	·	·	·	·
CCn1c2ccccc2c2cc(/C=N/NC(=O)c3ccc(O)cc3)ccc21	–	84	–	–	–	–
CCN1C(=O)C2(SC(NC(C)=O)=NN2C(C)=O)c2cc(C)cc(C)c21 (stereo not given)	–	–	–	–	–	–
CC(C)NC(=O)N(C)C[C@@H]1OCCCC[C@@H](C)Oc2ccc(NC(=O)Cc3ccccc3)cc2C(=O)N([C@@H](C)CO)C[C@H]1C	–	·	·	·	·	·
COc1ccc(NC(=O)Nc2ccc3c(c2)CC(=O)N([C@H](C)CO)C[C@@H](C)[C@@H](CN(C)C(=O)Nc2ccc(F)cc2)O3)cc1	–	·	·	·	·	·
CCN(CC)C(=O)CSc1nc(-c2ccc(C)cc2)nc2c1COC(C)(C)C2	·	–	–	58	58	·
N#CC(Cc1ccc(OC(F)F)cc1)c1nc2ccccc2[nH]1 (stereo not given)	–	–	–	–	–	91
CC(C)CC(=O)Nc1nc(-c2ccc(S(=O)(=O)N3CCOCC3)cc2)cs1	–	–	–	–	–	–
COCCn1c(SCC(=O)NNC(=O)c2ccc(OC)c(OC)c2)nc2ccccc2c1=O	·	–	–	–	–	–
CCCC(=O)Nc1ccc(S(=O)(=O)Nc2cc(C)nc(C)n2)cc1	–	–	–	–	–	–
C[C@H]1CN([C@@H](C)CO)C(=O)c2cc(NC(=O)Nc3ccc4c(c3)OCO4)ccc2O[C@@H]1CN(C)Cc1ccc(-c2ccccc2)cc1	–	·	·	·	·	·
O=C(Nc1ccc2oc(-c3ccccc3)nc2c1)c1cc(-n2cnnc2)ccc1Cl	–	–	–	–	–	–
